Assay results published in PubChem BioAssay (Tox21).
“And” between values parts separate entries of the source, which are not always exact repeats. Equal entries are not always repeated. Results filed as inconclusive are left out. Unmarked numbers belong to inactive results. The source made the active and inactive calls. Calls follow the shape of the full dose curve.

Test: qHTS assay to identify small molecule agonists of the hypoxia (HIF-1) signaling pathway - cell viability counter screen (AID 1224844); also: nearly all actives have a fitted effect of over 50% in size
Conditions: HRE-bla ME-180 viability, CellTiter-Glo luminescence, 17 h; series mostly up to 76.8 µM; activity change, negative = cytotoxicity: at the top concentration
Text: National Center for Advancing Translational Sciences [NCATS]
NIH Chemical Genomics Center [NCGC]
U.S. Environmental Protection Agency [EPA]
National Institutes of Environmental Health Sciences [NIEHS]
National Toxicology Program [NTP]
U.S. Food and Drug Administration [FDA]
Hypoxia-inducible factor-1 (HIF-1) is the major hypoxia-regulated transcription factor that controls cellular responses to low oxygen concentration. HIF-1 is composed of two subunits: hypoxia responsive HIF-1-alpha and constitutively expressed HIF-1-beta, which is also known as aryl hydrocarbon receptor nuclear translocator. During hypoxic conditions, HIF-1-alpha heterodimerizes with HIF-1-beta and translocates into the nucleus where the HIF-1 complex binds to the hypoxia-response element (HRE) and activates expression of target genes such as VEGF (vascular endothelial growth factor). The HIF-1 pathway is essential to normal growth and development, and is involved in the pathophysiology of cancer, inflammation, and ischemia.
Using a beta-lactamase reporter-gene under control of the hypoxia response element, a cell-based assay [CellSensor(TM) HRE-bla ME-180 from Life Technologies, Carlsbad, CA] was used to measure hypoxia-induced signaling. Tox21 10K library compounds were measured for their ability to induce the reporter gene activity. The cytotoxicity of the Tox21 compound library against HRE-bla ME-180 cell line was tested in parallel by measuring cell viability using CellTiter-Glo assay (Promega, Madison, WI) in the same assay wells.
Tox21 Assay Protocol Summary:
HRE-bla ME-180 cells were dispensed at 2,000 cells per well in 6 uL of assay medium containing 0.5% dialyzed FBS into black wall/clear-bottom 1536-well plates using a Multidrop Combi (Thermo Scientific, Waltham, MA) dispenser. After the assay plates were incubated at 37C and 5% CO2 for 5 hrs, 23 nL of compounds dissolved in DMSO, positive controls or DMSO only was transferred to each well of the assay plate using a Pintool station (Kalypsys, San Diego, CA). The assay plates were incubated at 37C and 5% CO2 for 17 hrs. One uL of LiveBLAzerTM B/G FRET substrate (CCF4-AM) (Life Technologies) was added to each well using a Flying Reagent Dispenser (FRD, Aurora Discovery, San Diego, CA). After 2 hr incubation at room temperature, fluorescence intensity (405 nm excitation, 460 nm and 530 nm emissions) was measured using an Envision plate reader (PerkinElmer, Shelton, CT). For cytotoxicity, 4 ul/well of CellTiter-Glo reagent was added into the assay plates using an FRD. After 30 min incubation at room temperature, the luminescence intensity was measured using a ViewLux plate reader (PerkinElmer).
% is scaled to controls: 0 for no effect and ±100 for the full control effect; potency is read from the fitted curve at half-maximal effect.

SMILES | activity change, negative = cytotoxicity | Potency
CCCCCCCC(OC)OC | 2.71% [at 35.3 µM] | –
CCCCCCS | 0.715% | –
CCCCCCCCCCCCOC(=O)c1cc(O)c(O)c(O)c1 | – | 48.8 µM (active) and 54.9 µM (active)
CC(NCCC(c1ccccc1)c1ccccc1)c1ccccc1 (stereo not given) | -17.5% [at 35.3 µM] | –
CC(C)(C)c1n[nH]c(=O)n(N)c1=O | 4.19% | –
CC(=O)Oc1ccc(C2(c3ccc(OC(C)=O)cc3)C(=O)Nc3ccccc32)cc1 | – | 0.0425 µM (active)
CCOC(=O)CC(C)O (stereo not given) | 2.28% | –
c1ccc(Nc2cccc3ccccc23)cc1 | -22.9% | –
NCCCCCCNCCCCCCN | 7.51% | –
CC(C)=CC1CC(C)CCO1 (stereo not given) | 0.663% | –
COc1cccc(CCc2ccccc2OCC(CN(C)C)OC(=O)CCC(=O)O)c1 (stereo not given) | – | 19 µM (active)
Cc1ccc2ccc3cccc4ccc1c2c34 | -4.08% | –
Oc1cc2ccccc2cc1O | -13.2% | –
CCCSS/C(CCO)=C(\C)N(C=O)Cc1cnc(C)nc1N | -4.31% [at 35.3 µM] | –
CCC(=O)OCCc1ccccc1 | 3.94% | –
CC1(C)C(=O)N(CO)C(=O)N1CO | 0.187% | –
COC(=O)CC#N | -13.4% | –
C[C@H]1O[C@@H](O[C@H]2[C@@H](O)C[C@H](O[C@H]3[C@@H](O)C[C@H](O[C@H]4CC[C@@]5(C)[C@H](CC[C@@H]6[C@@H]5C[C@@H](O)[C@]5(C)[C@@H](C7=CC(=O)OC7)CC[C@]65O)C4)O[C@@H]3C)O[C@@H]2C)C[C@H](O)[C@@H]1O | – | 123 nM (active) and 153 nM (active)
NC1(c2ccc(-c3nc4ccn5c(=O)[nH]nc5c4cc3-c3ccccc3)cc2)CCC1 | – | 2.13 µM (active)
COC(=O)C1=C(C)NC(C)=C(C(=O)OCCCN2CCC(c3ccccc3)(c3ccccc3)CC2)C1c1cccc([N+](=O)[O-])c1 (stereo not given) | – | 21.3 µM (active)

SMILES | activity change, negative = cytotoxicity | Potency
COc1ccc(-n2nc(CCC(=O)N(C)O)cc2-c2ccc(Cl)cc2)cc1 | – | 19 µM (active)
CCOC(=O)CN | -1.71% | –
CCOCOCC | 6.58% | –
O=C1OC(OC(=O)c2cccnc2Nc2cccc(C(F)(F)F)c2)c2ccccc21 (stereo not given) | 20.8% [at 35.3 µM] | –
CO[Si](CCCNCCNCCN)(OC)OC | 4.97% | –
O=C(O)c1cccc(Cl)n1 | -4% | –
CC1=CCC(=O)O1 | 9.79% | –
COc1ccc(C#N)cc1 | 4.37% | –
CCCCN(CCCC)CCC(O)c1cc2c(Cl)cc(Cl)cc2c2cc(C(F)(F)F)ccc12 (stereo not given) | – | 21.3 µM (active)
CC[N+](CC)(CC)Cc1ccccc1 | -1.78% | –
CCCCCCOc1ccc(O)cc1 | – | 54.9 µM (active)
CC1=C(/C=C/C(C)=C/C=C/C(C)=C\C=O)C(C)(C)CCC1 | 7.1% | –
NC(=O)C(=O)N/N=C/c1ccc([N+](=O)[O-])o1 | -24.2% [at 35.3 µM] | –
CO[C@H]1C=CO[C@@]2(C)Oc3c(C)c(O)c4c(O)c(cc(O)c4c3C2=O)NC(=O)/C(C)=C\C=C/[C@H](C)[C@H](O)[C@@H](C)[C@@H](O)[C@@H](C)[C@H](OC(C)=O)[C@@H]1C | – | 22 µM (active)
CCCN(CCc1cccs1)[C@H]1CCc2c(O)cccc2C1 | 3.04% [at 35.3 µM] | –
CCCC(CC)CCCCCCCN (stereo not given) | – | 50.2 µM (active)
C=CC(C)C#N (stereo not given) | 4.49% | –
CC(C)c1cccc(C(C)C)c1N1C(=O)c2ccc(O)cc2C1=O | -13.5% | –
CN(C)CCCN1c2ccccc2CCc2ccccc21 | – | 38.9 µM (active)
CCCCCCCCCCOCC(O)CN (stereo not given) | -23% [at 35.3 µM] | –
